# PubChem BioAssay (NCI)
# Compounds without any hit were thinned out: in the full panel of roughly 83,000, 20% have a hit.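 Growth was measured after 48 h exposure to one concentration of compound in 96-well plates. Values under 10 count as active.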 A number with no mark means an inactive call. Calls of active or inactive are those of the source.
# How the values were obtained:
# Experiment in all cases: NCI-60 one-dose screen, 48 h (100 = growth as untreated, 0 = no growth, -100 = all killed)
# Conditions in all cases: 10 µM unless noted
# [1] = test system: RPMI-8226 leukemia
# [2] = test system: OVCAR-8 ovarian
# [3] = test system: OVCAR-5 ovarian
# [4] = test system: OVCAR-4 ovarian
# [5] = test system: SK-OV-3 ovarian
# [6] = test system: IGROV1 ovarian
# [7] = test system: OVCAR-3 ovarian
# [8] = test system: HS 578T breast
# [9] = test system: NCI/ADR-RES ovarian
Compound,growth [1],growth [2],growth [3],growth [4],growth [5],growth [6],growth [7],growth [8],growth [9]
N#C/C(=C\c1cccc2cnccc12)n1nnc2cccc(F)c21,6.88% (active),41.7%,31.8%,38.7%,90.2%,26.5%,35.3%,47.1%,23.8%
CN1CCN(c2ccc(-c3cc4c(Nc5ccc(F)c(Cl)c5)ncnn4c3)cc2)CC1,13.1%,70.4%,95.2%,71.2%,92.7%,49.5%,77%,75.2%,72.5%
c1ccc2c(-c3nc(-c4c[nH]c5ccncc45)cs3)c[nH]c2c1,10.9%,60.2%,70.8%,59.5%,73.3%,54.2%,72.3%,72.3%,72.7%
Cc1c(C(=O)N[C@@H](Cc2ccccc2)C(=O)C(=O)NCc2ccc(F)cc2)[nH]c2ccccc2c1=O,87.9%,102%,104%,90.6%,99.6%,96.8%,102%,105%,102%
COc1ccc(C(=O)C[C@]2(O)C(=O)Nc3c(Cl)ccc(Cl)c32)cc1,20.1%,33.1%,52.1%,48.4%,33.1%,34.8%,9.64% (active),-3.94% (active),14.1%
COc1ccc(-c2cc3c4c(nc5ccccc5c4c2)CC(c2cc(OC)c(OC)c(OC)c2)O3)cc1 (stereo unspecified),25.1%,32%,18.4%,-9.24% (active),20.2%,52.5%,41.9%,13.2%,41.4%
Cc1cc(=O)oc2cc(OC(=O)N3CCN(C)CC3)ccc12,108%,103%,98.7%,104%,110%,110%,106%,99.4%,104%
C#Cc1cccc(NC(=O)c2ccc(NC(=O)C=C)cc2)c1,60.2% [8.25 µM],75.9% [8.25 µM],86.7% [8.25 µM],88.9% [8.25 µM],97% [8.25 µM],70.9% [8.25 µM],70.5% [8.25 µM],94.2% [8.25 µM],73.9% [8.25 µM]
COc1cc(C(=O)c2cc(C)c3[nH]c4ccc(O)cc4c3c2C)cc(OC)c1OC,8.34% (active),27.3%,38.9%,48.3%,46.5%,12.1%,-45% (active),38.1%,8.01% (active)
CCOc1ccc2nc(SCc3nc4n(n3)S(=O)(=O)c3ccccc3N4C)sc2c1,30.7%,27.7%,-9.82% (active),31.2%,35.3%,-30.9% (active),37.5%,-59.3% (active),6.82% (active)
CC(=O)OC[C@H]1OC(Sc2sc(C(=O)c3ccc(Cl)cc3)c(N)c2-c2nc3ccccc3s2)[C@H](OC(C)=O)[C@@H](OC(C)=O)[C@@H]1OC(C)=O (stereo partly specified),73%,72.6%,87.3%,52.5%,90.5%,70.9%,103%,71.4%,78.7%
COc1cc(C(=O)/C=C/c2sc(Cl)nc2Cl)cc(OC)c1OC,-38% (active),33.6%,77.1%,57.2%,97.7%,25.5%,-95.5% (active),71.3%,76.3%
COc1ccc(-c2c(C(=O)NS(C)(=O)=O)n(Cc3cccc(C(F)(F)F)c3)c3ccccc23)cc1,81.2%,82.1%,106%,96.1%,97.2%,90.7%,88.5%,86.5%,94.4%
CCCCC1CCCC12NC(=O)NC2=O (stereo unspecified),101%,113%,88.2%,106%,110%,88.8%,92.8%,112%,92.9%
CN1CCN(c2ccc(-c3cnc4c(-c5csc6ccccc56)cnn4c3)cc2)CC1,-16.7% (active),-29% (active),7.38% (active),11.9%,81.1%,5.7% (active),-68.6% (active),-28.4% (active),-20.8% (active)
COc1ccc(-c2ncnc3c2ncn3CC#CCCl)cc1,34.7%,65.3%,97.7%,51.1%,85.8%,46.2%,53.4%,107%,56.2%
CSc1nc2ccc(C)cc2cc1/C=N/O,106%,84.6%,81.6%,91%,86%,87.8%,106%,75%,98.1%
CCN1C(=O)N(CC)C2Nn3c(s/c(=C\c4ccc([N+](=O)[O-])cc4)c3=O)=NC21 (stereo unspecified),51.8%,66.7%,82.5%,14.2%,105%,17.3%,11.6%,83.4%,23.4%
CCOC(=O)CC1C(COC(=O)NC)OC(n2cnc3c(NC(=O)Nc4ccccc4)ncnc32)C1O[Si](C)(C)C(C)(C)C (stereo unspecified),39.7%,74%,94.2%,41.6%,94.9%,49.1%,51.1%,57.1%,48.1%
Cc1nc(/N=C(\N)NC(=O)Nc2cccc(Cl)c2)sc1C,77%,94.5%,96.3%,99.3%,87.7%,63.1%,81.5%,68.8%,42.3%
Cc1cc(O)c(C2=NN(c3ccc(S(N)(=O)=O)cc3)C(/C=C/c3ccccc3)C2)cc1Cl (stereo unspecified),48.7%,38.6%,51%,34.6%,17%,16%,29.7%,39.2%,29.7%
CCOC(=O)/C=C1\S/C(=N\Nc2ccc([N+](=O)[O-])cc2[N+](=O)[O-])N(Cc2ccccc2)C1=O,7.78% (active),73.4%,95%,69.2%,104%,88.5%,83.5%,84.3%,75.2%
COc1cc(CCC[P+](c2ccccc2)(c2ccccc2)c2ccccc2)c(OC)c(OC)c1OC,68.4%,85.6%,79.6%,49.8%,83.5%,70.5%,72%,51.8%,77.7%
Oc1ccc(CCl)c2cccnc12,57.4%,73.8%,88.4%,24.6%,87.9%,78.8%,10.8%,79.7%,28.8%
COc1cc(C)c(Cc2cnc(N)nc2N)cc1OC,82.1%,105%,99.6%,99.5%,105%,95.1%,114%,103%,104%
COc1ccc(-n2c(N)c(-c3nc4ccccc4[nH]3)cc(C#N)c2=O)cc1,92.3%,69.8%,99%,77.5%,111%,103%,107%,50.1%,77.8%
COC(=O)/C=C1\S/C(=N\Nc2ccc([N+](=O)[O-])cc2[N+](=O)[O-])N(C2CCCCC2)C1=O,-21.8% (active),35.4%,84.3%,47.1%,96.8%,58.4%,25.2%,65.2%,29.7%
O=C(/C=C/c1ccc([N+](=O)[O-])o1)NNC(=O)c1cc2ccccc2cc1O,-6.98% (active),8.19% (active),45.7%,29.3%,32.8%,-1.53% (active),-32.3% (active),33%,5.33% (active)
COc1nc2ccc(C)cc2cc1-c1nc2c(cnn2-c2ccccc2)c(=O)[nH]1,80.8%,94%,94.5%,94.9%,73.6%,77.4%,50.2%,90.6%,74.3%
